Reference: PubChem BioAssay (Tox21)
“And” between values parts separate entries of the source, which are not always exact repeats. Equal entries are not always repeated. Results filed as inconclusive are left out. The source made the active and inactive calls. The call rests on the fitted dose curve; in most records, active means well fitted inhibition curve with a large enough effect in the repeat runs; inconclusive means weak or mixed curves; inactive means no such curve, though single readings can be large or run the other way.

target: Cytochrome P450 2C9 (Homo sapiens) (UniProt P11712); test: Cytochrome P450 Family 2 Subfamily C Member 9 (CYP2C9) small molecule antagonists: luciferase reporter qHTS assay (AID 1671198); conditions: P450-Glo CYP2C9 enzyme assay, luciferin luminescence; series mostly up to 53 µM; activity change, negative = inhibition: at the top concentration; further: nearly all actives have a fitted effect of over 50% in size
Source text: U.S. Tox21 Program National Center for Advancing Translational Sciences [NCATS] U.S. Environmental Protection Agency [EPA] National Institutes of Environmental Health Sciences [NIEHS] National Toxicology Program [NTP] U.S. Food and Drug Administration [FDA] Tox21 Assay Overview: Cytochrome P450 (CYP) enzymes are membrane-bound hemeproteins that play a key role in metabolism of drugs and xenobiotics. Evaluation of the effect of chemicals on CYP isozymes is useful to minimize the adverse drug reactions and toxicities in drug development process. Tox21 chemicals were tested for their effect on CYP enzyme activities by using P450-Glo (TM) screening systems (Promega Corporation, Madison, WI). These systems provide a luminescent method containing proluciferin substrates and are converted to luciferin products by CYP isozymes. The luciferin products formed are detected with a luciferin detection reagent, and the amount of light produced is proportional to CYP activity. P450-Glo (TM) CYP2C9 screening system (Catalog. No. V9790) was used to detect the compounds that interfere in CYP2C9 activity.
Tox21 Assay Protocol Summary: Two ul of enzyme-substrate mix was dispensed into medium binding white/solid 1536-well plates (Greiner Bio-One North America Inc., Monroe, NC) using a BioRaptr Flying Reagent Dispenser (FRD, Beckman Coulter, Brea, CA). […] The assay plates were incubated at room temperature for 10 min. Then 2 ul of NADPH regeneration solution was added to each well of the assay plates using an FRD and incubated at 37C for 1 h. The reaction was stopped by adding 4 ul of detection reagent using an FRD and after 20 min incubation at room temperature the luminescence signal was measured using a ViewLux plate reader (Perkin Elmer, Shelton, CT). Data were expressed as relative luminescence units.
On the % scale 0 is the no-effect control and ±100 the full control effect; potency means the concentration at half of the fitted maximal effect.

Cytochrome P450 2C9 (Homo sapiens), sequence (P11712 whole entry, looked up): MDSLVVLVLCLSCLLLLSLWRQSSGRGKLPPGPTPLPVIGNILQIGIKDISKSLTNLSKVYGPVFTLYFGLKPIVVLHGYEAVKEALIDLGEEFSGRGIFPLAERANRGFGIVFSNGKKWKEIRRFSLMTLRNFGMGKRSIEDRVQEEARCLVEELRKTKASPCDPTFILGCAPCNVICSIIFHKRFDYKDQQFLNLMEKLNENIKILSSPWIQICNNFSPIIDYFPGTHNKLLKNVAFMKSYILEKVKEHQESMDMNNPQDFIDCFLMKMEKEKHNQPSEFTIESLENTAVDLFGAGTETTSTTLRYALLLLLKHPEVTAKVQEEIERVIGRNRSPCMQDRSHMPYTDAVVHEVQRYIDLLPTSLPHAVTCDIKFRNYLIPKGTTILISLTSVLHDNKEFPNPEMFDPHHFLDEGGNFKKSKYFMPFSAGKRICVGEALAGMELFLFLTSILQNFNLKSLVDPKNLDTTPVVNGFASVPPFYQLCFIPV

SMILES	activity change, negative = inhibition	Potency
CN(C)CCCOC1(Cc2ccccc2)CCCCCC1	-3.3% (inactive)	
N=C1N=C(N)c2ccccc21	-13.7% [at 115 µM] (inactive)	
Cc1c(C)c2c(c(C)c1O)CCC(C)(COc1ccc(CC3SC(=O)NC3=O)cc1)O2 (stereo not given)		5.03 µM (active) and 4.9 µM (active)
CCCCN(CCCC)C(=O)N(CCCC)CCCC	-18.5% [at 115 µM] (inactive)	
O=C(Oc1ccccc1)c1ccccc1C(=O)Oc1ccccc1		12.6 µM (active)
Cc1cc2c(cc1C(F)(F)F)N(C(=O)Nc1ccc(Oc3cccnc3C)nc1)CC2		11.4 µM (active)
NNc1nc(-c2ccccc2)cs1		9.19 µM (active)
COc1cc(/C=C/C(=O)O[C@H]2CC[C@]34C[C@]35CC[C@]3(C)[C@@H]([C@H](C)CCC=C(C)C)CC[C@@]3(C)[C@@H]5CC[C@H]4C2(C)C)ccc1O	-11.8% (inactive)	
CCCC(=O)OC[C@@H](OC(=O)CCC)[C@@H](OC(=O)CCC)[C@H](Cn1c2nc(=O)[nH]c(=O)c-2nc2cc(C)c(C)cc21)OC(=O)CCC		13.8 µM (active)
Cc1cc(N)c(S(=O)(=O)O)cc1Cl		28.6 µM (active)
[O-][n+]1ccccc1SSc1cccc[n+]1[O-]		1.51 µM (active)
Oc1cccc(-c2c3nc(c(-c4cccc(O)c4)c4ccc([nH]4)c(-c4cccc(O)c4)c4nc(c(-c5cccc(O)c5)c5ccc2[nH]5)CC4)C=C3)c1		13.8 µM (active)
CCN(CC)CCCC(C)Nc1c2ccc(Cl)cc2nc2ccc(OC)cc12 (stereo not given)	13.4% (inactive)	
Clc1ccc(C(Cn2ccnc2)OCc2ccc(Sc3ccccc3)cc2)c(Cl)c1 (stereo not given)		2.75 µM (active)
CCCC/C=C/CCCCO		71 µM (active)
CN1CCN(CCC(=O)N2c3ccccc3Sc3ccc(C(F)(F)F)cc32)CC1	-14% (inactive)	
CN(C)c1ccc(C2(c3ccc(N(C)C)cc3)OC(=O)c3cc(N(C)C)ccc32)cc1		3.16 µM (active)
Clc1ccc2n[nH]nc2c1	-13.5% [at 115 µM] (inactive)	
CCCCCCCCCCCCCCCC[N+](C)(C)CCN(Cc1ccc(OC)cc1)c1ncccn1		30.9 µM (active)
CSc1cnc(C)cn1	-12.3% [at 300 µM] (inactive)	

SMILES	activity change, negative = inhibition	Potency
CC(C)(C)NC(=O)[C@@H]1C[C@@H]2CCCC[C@@H]2CN1C[C@@H](O)[C@H](Cc1ccccc1)NC(=O)[C@H](CC(N)=O)NC(=O)c1ccc2ccccc2n1		40.4 µM (active)
Cc1cccc(CN2CCN(C(c3ccccc3)c3ccc(Cl)cc3)CC2)c1 (stereo not given)		13.8 µM (active)
C/C(=C(/OCCOc1ccc(Cl)cc1)c1ccc(Cl)cc1Cl)n1ccnc1		0.871 µM (active)
CCCCN1CCCC[C@H]1C(=O)Nc1c(C)cccc1C	1.53% (inactive)	
COc1ccc(C(=O)/C(Br)=C\C(=O)O)cc1		25.2 µM (active)
O=C1C=CC(=O)N1	0.298% [at 115 µM] (inactive)	
O=C1CCCc2c1cc1ccc3cccc4ccc2c1c34		5.71 µM (active)
Cc1cc(=O)oc2cc(N(C)C)ccc12		44.8 µM (active)
C[C@H]1[C@H]2CC[C@H]3[C@@H]4CC=C5C[C@@H](N(C)C)CC[C@]5(C)[C@H]4CC[C@]23CN1C	-1.48% (inactive)	
NNC(=O)c1cccc(C(=O)NN)c1		35.6 µM (active)
CCCCCOc1ccccc1/C(=C\SC)n1ccnc1		5.49 µM (active)
Cc1ccc2oc(CN(Cc3ccccc3)C(=O)Nc3c(F)cc(F)cc3F)c(-c3ccc(Cl)cc3)c2c1		4.34 µM (active)
OC1(c2ccc(Cl)c(C(F)(F)F)c2)CCN(CCCC(c2ccc(F)cc2)c2ccc(F)cc2)CC1		8.71 µM (active)
O=c1cccccc1O	-15% [at 115 µM] (inactive)	
CCCC(c1cc(C(C)(C)C)c(O)cc1C)c1cc(C(C)(C)C)c(O)cc1C		3.6 µM (active)
O=C(NO)C1(NS(=O)(=O)c2ccc(Oc3ccc(F)cc3)cc2)CCOCC1		56.4 µM (active)
Nc1nc2ccccc2n1Cc1ccc(F)cc1	-14.3% (inactive)	
CCOC(=O)/C=C(C)/C=C/C=C(C)/C=C/c1c(C)cc(OC)c(C)c1C		6.17 µM (active)
Cn1cc(C(=O)[C@@H]2CCc3nc[nH]c3C2)c2ccccc21	36.6% (inactive)	
Cc1cc(O)c(Cl)c(C)c1Cl	135% [at 115 µM] (inactive)	
